# Screens (PubChem)
# IDE exosite FP – insulin-degrading enzyme (human) exo-site inhibition | hit rate 6.3% among 17,000 | z-score at 20 µM | AID 1259349 | purified IDE, FL-6b probe fluorescence polarization; stronger effect = lower value | P14735;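 active = z-score of -3 or lower, meaning strong loss of probe binding signal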;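 also: His-tagged human IDE residues 42-1019 made in E. coli with 30 nM FL-6b probe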
# * marks the source's active call; other numbers are inactive results; ! = not active in a repeat. The sample as a whole holds a higher share of hits than the screen did.
SMILES,IDE exosite FP
CC(=O)N1[C@H](CNC(=O)C2CC2)[C@H](c2ccc(-c3cccc(F)c3)cc2)[C@@H]1CO,-2.5
C[C@@H]1CN([C@H](C)CO)C(=O)c2c(c3ccccc3n2C)-c2ccccc2CO[C@H]1CN(C)Cc1cccc(C(F)(F)F)c1,-0.42
CCCNC(=O)N1C[C@@H]2N[C@H](C1)C2c1ccc(-c2cccc(OC)c2)cc1 (stereo partly drawn),-3.9*!
COc1ccc(-c2ccc([C@H]3[C@@H](CO)N4CCCCN(CC5CCOCC5)C[C@@H]34)cc2)cc1,0.85
COCC#Cc1ccc([C@H]2[C@@H](CO)N3CCCCN(Cc4cncnc4)C[C@@H]23)cc1,1.7
O=S(=O)(c1ccc(F)cc1)N1C[C@@H]2N[C@H](C1)C2c1ccc(/C=C/c2ccccc2)cc1 (stereo partly drawn),0.82
COc1ccc(-c2ccccc2[C@H]2[C@@H](C#N)N(C(=O)C3CCC3)[C@H]2CO)cc1,0.75
N#C[C@@H]1[C@H](c2ccccc2-c2cccc(F)c2)[C@@H](CO)N1C(=O)c1cccnc1,0.89
CCC(=O)NC[C@@H]1[C@@H](c2ccccc2)[C@H](CO)N1C(=O)C1CC1,5.8
CC(C)[C@@H]1COCc2cn(nn2)CCC[C@H](C)C(=O)N1,0.062
N#C[C@H]1[C@H](c2ccc(C3=CCCC3)cc2)[C@@H](CO)N1C(=O)c1ccccn1,-1.1
O=C(C1CC1)N1CC(=O)N2[C@H](CO)[C@H](c3ccc(-c4ccccc4F)cc3)[C@H]2C1,-7.9*
N#C[C@H]1[C@H](c2ccc(-c3cccnc3)cc2)[C@H](CO)N1C(=O)C1CC1,0.034
COc1ccccc1-c1ccc([C@@H]2[C@@H](C#N)N(C(=O)C3CCOCC3)[C@H]2CO)cc1,-9.8*
O=C(c1cccc(F)c1)N1CC(=O)N2[C@H](C1)[C@@H](c1ccc(-c3ccccc3)cc1)[C@@H]2CO,-3.4*
CCCC(=O)N1C[C@H]2[C@@H](c3ccccc31)[C@H](CO)N2C(=O)Nc1ccc(F)cc1,2.1
O=C(C1CCOCC1)N1CC(=O)N2[C@H](CO)[C@H](c3ccc(-c4ccccc4F)cc3)[C@H]2C1,-7.6*
C[C@H]1CN([C@@H](C)CO)C(=O)c2c(c3ccccc3n2C)-c2ccccc2CO[C@H]1CN(C)C(=O)Nc1ccccc1C(F)(F)F,1.3
O=C(NC1CCCC1)N1CCCCN2[C@@H](CO)[C@@H](c3ccc(-c4ccncc4)cc3)[C@@H]2C1,4.8
O=C(CC1CC1)N1CC2(C1)[C@@H](c1ccccc1)[C@@H](CO)N2S(=O)(=O)Cc1ccccc1,-1.4
C[C@@H]1CCCCO[C@H](CN(C)S(=O)(=O)c2cn(C)cn2)[C@H](C)CN([C@@H](C)CO)C(=O)c2cc(NC(=O)Nc3cccc4ccccc34)ccc2O1,-1.7
CCS(=O)(=O)N1CCCCN2[C@H](CO)[C@H](c3ccc(C#Cc4ccccn4)cc3)[C@@H]2C1,-0.051
CCC(=O)N1CC(=O)N2[C@H](CO)[C@H](c3ccc(C#Cc4cccc(F)c4)cc3)[C@H]2C1,-4*
C[C@@H]1CN([C@H](C)CO)C(=O)CCCn2nncc2CO[C@H]1CN(C)Cc1cccc(C(F)(F)F)c1,-0.59
CC(=O)N1[C@H](CO)[C@@H](c2ccccc2)[C@@H]1CN(C(=O)c1ccc(F)cc1)C(C)C,2.1
SMILES,IDE exosite FP
N#Cc1cccc(-c2ccc(C3[C@@H]4CN(C(=O)c5ccccn5)C[C@H]3N4)cc2)c1 (stereo partly drawn),0.89
CCCNC(=O)Nc1ccc2c(c1)OC[C@@H](C)N(Cc1cncnc1)C[C@@H](C)[C@@H](OC)CN(C)C2=O,0.77
N#C[C@H]1[C@@H](c2ccc(C#Cc3ccc(F)cc3)cc2)[C@H](CO)N1c1nc(-c2ccccc2)cs1,4.3
C[C@@H]1CN([C@H](C)CO)C(=O)c2cccc(N(C)C)c2O[C@H]1CN(C)C(=O)Nc1ccc(F)cc1,1.2
COc1ccc(-c2ccc([C@@H]3[C@@H](CO)N(C(=O)C4CCCCC4)[C@H]3C#N)cc2)cc1,1.6
CCCNC(=O)N1[C@H](CO)[C@@H]2c3ccccc3N(C(=O)Nc3cccc(Cl)c3)C[C@@H]21,1.5
Cc1noc(C)c1S(=O)(=O)N(C)C[C@H]1OCCCC[C@H](C)Oc2ccc(NC(=O)CCC(F)(F)F)cc2C(=O)N([C@@H](C)CO)C[C@H]1C,1.1
Cc1ccc(-c2ccc([C@@H]3[C@@H](CO)N4C(=O)CN(C(=O)c5ccncc5)C[C@@H]34)cc2)cc1,2
CC(=O)N1CCCCN2[C@@H](CO)[C@H](c3ccc(C#Cc4ccccc4F)cc3)[C@@H]2C1,-0.29
C[C@H](NC(=O)C[C@@H]1CC[C@@H]2[C@@H](COc3ccc(NC(=O)C4CCOCC4)cc3C(=O)N2C)O1)c1ccccc1,-0.89
CCS(=O)(=O)N1CCCCN2[C@H](CO)[C@H](c3ccc(C#Cc4ccccc4OC)cc3)[C@H]2C1,-9.2*
O=C(c1ccncc1)N1CC(=O)N2[C@H](CO)[C@@H](c3ccc(/C=C/c4ccccc4)cc3)[C@H]2C1,-1.2
CC(C)c1cn(CC[C@@H]2CC[C@H](NS(=O)(=O)c3ccc(F)cc3)[C@H](CO)O2)nn1,3.2
CCC(=O)N1[C@H](CNC(C)=O)[C@H](c2ccc(-c3ccc(F)cc3)cc2)[C@@H]1CO,0.7
COc1cccc(CN2C[C@@H]3N[C@H](C2)C3c2ccc(-c3cccc(C#N)c3)cc2)c1 (stereo partly drawn),0.37
